Sampled rows, rich in hits. Any-hit rate of the full collection: about 3.1%.
Autofluor counter: flagged as autofluorescent in microsphere protease counterscreen. fluorescence intensity (concentration not given with the values). AID 624483. actives 3.1% (n = 360,000). compound autofluorescence counterscreen, microsphere flow cytometry; active compounds read high; in the data active = fluorescence intensity above about 16000; inconclusive = no clear call, values can overlap the other calls
PriA SSB inh: inhibitors of Klebsiella pneumoniae PriA binding to SSB C-terminal tail, primary screen, biochemical, AlphaScreen. inhibition, % at 33 µM. AlphaScreen SSBct-PriA binding, biotinylated peptide. actives 0.6% (n = 430,000); in the data active = inhibition mostly above about 37%, no sharp cut-off; inactive = mostly below about 20%;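 note: plate controls were negative control peptide for no effect and reference peptide for full effect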
BoNT-A LC inh2: BoNT/A light chain protease inhibitors, primary screen, biochemical, flow cytometry, MLPCN library; Botulinum neurotoxin type A light chain protease (Clostridium botulinum A str. ATCC 3502); multiplex microsphere protease substrate cleavage; inhibition, % at 10 µM; actives 0.17% (n = 360,000); note: plate controls were buffer without enzyme for full effect and enzyme alone for no effect
BoNT-F LC inh: BoNT/F light chain protease inhibitors, primary screen, biochemical, flow cytometry, MLPCN library; Multiplex microsphere protease cleavage assay; Botulinum neurotoxin type F light chain protease (Clostridium botulinum); actives 0.22% (n = 360,000); inhibition, % at 10 µM; in the data active = inhibition above about 35%, passing the limit was not always enough; inconclusive = no clear call, values can overlap the other calls; note: plate controls were buffer without enzyme for full effect and enzyme alone for no effect
Anthrax LF prot: Bacillus anthracis LF protease inhibitors, primary screen, biochemical, multiplex microsphere, MLPCN library | Lethal factor (Bacillus anthracis), P15917 | multiplex microsphere protease cleavage assay | inhibition, % at 10 µM | actives 0.12% (n = 360,000) | AID 588501, 2011; note: plate controls were buffer without enzyme for full effect and enzyme alone for no effect
Target sequence (P15917 whole entry, looked up): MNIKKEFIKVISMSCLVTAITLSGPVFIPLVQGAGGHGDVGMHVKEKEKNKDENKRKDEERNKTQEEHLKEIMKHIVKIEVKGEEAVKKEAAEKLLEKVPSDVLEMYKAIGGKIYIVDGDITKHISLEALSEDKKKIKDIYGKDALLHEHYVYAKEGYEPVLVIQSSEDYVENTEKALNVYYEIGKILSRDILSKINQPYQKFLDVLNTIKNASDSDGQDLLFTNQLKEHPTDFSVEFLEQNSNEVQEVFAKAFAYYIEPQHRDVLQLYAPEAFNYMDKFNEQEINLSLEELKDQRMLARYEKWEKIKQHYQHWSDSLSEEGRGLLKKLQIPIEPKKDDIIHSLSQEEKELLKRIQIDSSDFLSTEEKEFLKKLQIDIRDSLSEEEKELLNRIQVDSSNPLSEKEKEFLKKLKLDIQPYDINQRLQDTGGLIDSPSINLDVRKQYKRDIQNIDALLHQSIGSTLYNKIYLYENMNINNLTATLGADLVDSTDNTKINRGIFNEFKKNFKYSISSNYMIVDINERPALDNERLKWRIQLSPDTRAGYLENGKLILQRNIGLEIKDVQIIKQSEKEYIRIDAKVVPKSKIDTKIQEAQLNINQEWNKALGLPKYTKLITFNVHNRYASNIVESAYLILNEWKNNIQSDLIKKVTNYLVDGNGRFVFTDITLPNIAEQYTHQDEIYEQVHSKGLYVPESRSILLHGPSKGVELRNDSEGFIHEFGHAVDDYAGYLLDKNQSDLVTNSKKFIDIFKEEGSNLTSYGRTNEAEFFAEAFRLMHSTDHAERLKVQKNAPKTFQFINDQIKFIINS
An asterisk follows results filed as active; i = inactive; ? = inconclusive; nt = no result shown; + = active, no number. Cut-off read from the data, not from the text of the source, unless noted: active = inhibition above about 30%; inconclusive = no clear call, values can overlap the other calls; inactive = below that.

SMILES	Autofluor counter	PriA SSB inh	BoNT-A LC inh2	BoNT-F LC inh	Anthrax LF prot
COc1cc(OC)cc(C(=O)NCCc2ccc3c(c2)CCCN3C)c1	nt	59*	nt	nt	nt
O=c1[nH]c2cc(S(=O)(=O)N3CCC4(CC3)OCCS4)ccc2o1	nt	-14	nt	nt	nt
CCOC(=O)C(=O)N1CCC2(CC1)OCCN2S(=O)(=O)c1ccc(C)cc1	nt	26	nt	nt	nt
COc1cc(C2N3CC4(C)CN2CC(C)(C3)C4)ccc1O (stereo not drawn)	3867	2	1	-1	1
COc1ccccc1-c1nnc(NC(=O)C2CCCN2S(=O)(=O)c2cccs2)o1 (stereo not drawn)	2911	75*	0	-1	4
CCOc1ccc(NS(=O)(=O)c2ccc(NS(=O)(=O)c3ccccc3)cc2)cc1	8285	-2	-1	-10	2
CC(C)NC(=O)c1nc2ccccc2s1	19111*	-22	5	4	-7
COc1ccc(C2NC(=O)NC3=C2C(=O)CCC3)cc1 (stereo not drawn)	3647	-21	1	?	1
CN1CCC(OC(=O)c2cccc(Br)c2)CC1	21018*	-14	3	3	0
C=CCNC(=O)C(=O)NCC(c1cccc2ccccc12)N(C)C (stereo not drawn)	nt	0	nt	nt	nt
O=C(CSc1ncccn1)NCc1ccccc1Cl	21734*	5	?	-4	-2
O=C(O)CNS(=O)(=O)c1cccc2nsnc12	22948*	2	2	0	4
CCOc1ccccc1NC(=O)N1CCC2(CC1)OCCO2	9515	-15	0	-4	-1
N#C/C(=C\c1ccco1)Sc1nc2ccccc2s1	23761*	-11	0	-1	-2
Cc1ccc2cc(CN(CC3CCCO3)S(=O)(=O)c3ccccc3)c3nnnn3c2c1 (stereo not drawn)	17821*	-16	10	10	-6
Cc1ccc(-n2c(CSc3nc(C)cc(C)n3)nnc2SCC(=O)NCc2ccco2)cc1	22159*	2	?	2	-1
Cn1cc(C(CC(=O)O)C(=O)O)c2ccccc21 (stereo not drawn)	23907*	-5	0	-2	2
COc1ccc2[nH]cc(CCNC(=O)CN3C(=O)S/C(=C\c4ccc(F)cc4)C3=O)c2c1	nt	-3	nt	nt	nt
O=C(CSc1ccc(F)cc1)N1CCC(Oc2ncccc2Cl)CC1	nt	-19	nt	nt	nt
CCOc1ccccc1/C=N/Nc1ccc(S(=O)(=O)Nc2ccccc2OC)cc1[N+](=O)[O-]	nt	i	nt	nt	nt
Brc1ccc2c(c1)C(c1ccc(N3CCOCC3)cc1)=NNC(c1cccs1)=N2	19294*	13	3	-1	-8
Cc1onc(-c2ccccc2Cl)c1C(=O)N1Cc2cnc(N3CCOCC3)nc2C1	nt	4	nt	nt	nt
CCC(=O)Nc1nnc(Cc2ccccc2)s1	9909	-9	0	-4	-5
CCc1nnc(NC(=O)CSc2nnc3scc(-c4ccc(C)cc4)n23)s1	21013*	-16	-2	-1	0
Cc1c(Cl)ccc2sc(N(Cc3ccncc3)C(=O)CCc3ccccc3)nc12	nt	-9	nt	nt	nt
SMILES	Autofluor counter	PriA SSB inh	BoNT-A LC inh2	BoNT-F LC inh	Anthrax LF prot
COc1ccc(N2CCN(C(=O)Cc3ncc(C(F)(F)F)cc3Cl)CC2)cc1	23985*	6	0	-2	-3
O=C(O)C1OC2OC3(CCCCC3)OC2C2OC3(CCCCC3)OC12 (stereo not drawn)	2111	-14	3	36*	-1
Cn1cc(C(=O)N/N=C\c2ccc(O)cc2)c2ccccc21	nt	-5	nt	nt	nt
CCOc1ccc(-c2nnc3sc(-c4ccccc4OC)nn23)cc1	8923	-6	0	1	-10
CO/N=C/c1ccc(N2CCN(C)CC2)c([N+](=O)[O-])c1	nt	+	nt	nt	nt
Cc1ccccc1Oc1ccc(S(=O)(=O)N2CCCC2)cc1	nt	-26	nt	nt	nt
Clc1ccccc1CSc1snnc1-c1ccccc1	20983*	-33	?	-4	-2
CCc1cccc2sc(NC(=O)c3ccn(C)n3)nc12	nt	2	nt	nt	nt
C=CCn1c(=NC(=O)c2nc3ccccc3s2)sc2cccc(OC)c21	nt	3	nt	nt	nt

Screening data from PubChem BioAssay.
